Screening data deposited in PubChem by Broad Institute.
IDE exosite inh: insulin-degrading enzyme (human) exo-site inhibition. 17,000 compounds, 6.3% hits. P14735. z-score at 20 µM. purified IDE, FL-6b probe fluorescence polarization; active compounds read low;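 active = z-score of -3 or lower, meaning strong loss of probe binding signal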;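 note: His-tagged human IDE residues 42-1019 made in E. coli with 30 nM FL-6b probe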
Active calls of the source: *. The sample as a whole holds a higher share of hits than the screen did.

SMILES	IDE exosite inh
C/C=C/c1ccc([C@H]2[C@@H](CO)N3CCCCN(C(=O)Cc4cccnc4)C[C@@H]23)cc1	-0.182
C/C=C/c1ccc(C2[C@@H]3CN(Cc4cocn4)C[C@H]2N3)cc1 (some centres undefined)	1.31
O=C(Cc1ccccn1)N1CCCCN2[C@@H](CO)[C@@H](c3ccc(-c4ccccc4F)cc3)[C@@H]2C1	-5.62*
COC(=O)[C@H]1[C@H](CO)[C@H]2Cn3c(ccc(-c4cccc(F)c4)c3=O)[C@@H]1N2Cc1ccncc1	1.18
C[C@H](CO)N1C[C@H](C)[C@@H](CN(C)C(=O)Oc2cccc3ccccc23)OCc2cnnn2CCCC1=O	-1.09
CCCC#Cc1ccc([C@H]2[C@H]3CN(C(=O)Cc4ccccn4)CCCCN3[C@H]2CO)cc1	-0.438
O=C(Cc1cccnc1)N1CCCCN2[C@H](CO)[C@H](c3ccc(C#CC4CCCC4)cc3)[C@@H]2C1	1.44
O=C(Cc1ccccn1)N1CCCCN2[C@H](C1)[C@H](c1ccc(Br)cc1)[C@@H]2CO	4.45
O=C(Cc1ccncc1)N1CCCCN2[C@H](CO)[C@H](c3ccc(C#Cc4ccccc4F)cc3)[C@@H]2C1	-4.35*
COc1ccc(C#Cc2ccc([C@H]3[C@@H](CO)N4CCCCN(C(=O)Cc5ccccc5)C[C@@H]34)cc2)cc1	3.07
O=C(Cc1cccnc1)N1CCCCN2[C@H](CO)[C@H](c3ccc(/C=C/c4ccccc4)cc3)[C@@H]2C1	-11.2*
O=C(Cc1ccccc1)N1CCCCN2[C@H](CO)[C@@H](c3ccc(-c4ccccc4)cc3)[C@H]2C1	3.44
O=C(Cc1ccccn1)N1CCCCN2[C@H](CO)[C@H](c3ccc(-c4ccccc4)cc3)[C@H]2C1	-4.65*
CCCC#Cc1ccc([C@@H]2[C@@H](CO)N3CCCCN(C(=O)Cc4ccccn4)C[C@H]23)cc1	0.228
O=C(Cc1ccncc1)N1CCCCN2[C@@H](CO)[C@H](c3ccc(C#Cc4ccccc4F)cc3)[C@@H]2C1	-0.409
O=C(Cc1ccccn1)N1CCCCN2[C@@H](CO)[C@H](c3ccc(-c4ccccc4F)cc3)[C@@H]2C1	0.00797
O=C(Cc1cccnc1)N1CCCCN2[C@H](C1)[C@@H](c1ccc(C#CC3CCCC3)cc1)[C@@H]2CO	4.66
C/C=C/c1ccc([C@@H]2[C@@H](CO)N3CCCCN(C(=O)Cc4ccncc4)C[C@@H]23)cc1	-0.731
N#Cc1cccc(-c2ccc([C@@H]3[C@H]4CN(C(=O)Cc5cccnc5)CCCCN4[C@H]3CO)cc2)c1	0.198
O=C(Cc1ccccn1)N1CCCCN2[C@@H](CO)[C@@H](c3ccc(-c4ccccc4)cc3)[C@@H]2C1	-3.54*
O=C(Cc1ccccn1)N1CCCCN2[C@H](CO)[C@H](c3ccc(-c4ccc(F)cc4)cc3)[C@H]2C1	3.24
O=C(Cc1ccccn1)N1CCCCN2[C@H](CO)[C@@H](c3ccc(Br)cc3)[C@H]2C1	-0.922
CN(C)CC#Cc1ccc([C@@H]2[C@@H](CO)N3CCCCN(C(=O)Cc4ccccn4)C[C@H]23)cc1	-1.42
O=C(Cc1cccnc1)N1CCCCN2[C@@H](CO)[C@H](c3ccc(/C=C/c4ccccc4)cc3)[C@@H]2C1	-9.22*
O=C(Cc1ccncc1)N1CCCCN2[C@H](CO)[C@@H](c3ccc(C#Cc4ccccc4F)cc3)[C@@H]2C1	-1.19
SMILES	IDE exosite inh
O=C(Cc1ccccn1)N1CCCCN2[C@H](CO)[C@H](c3ccc(Br)cc3)[C@@H]2C1	4.54
O=C(Cc1ccccn1)N1CCCCN2[C@H](CO)[C@@H](c3ccc(-c4ccc(F)cc4)cc3)[C@@H]2C1	0.0329
O=C(Cc1ccccn1)N1CCCCN2[C@H](CO)[C@H](c3ccc(-c4ccccc4F)cc3)[C@H]2C1	-4.39*
O=C(O)C[C@H]1CC[C@@H]2NC[C@H](O)COC[C@H]2O1	1.11
CCCC#Cc1ccc([C@H]2[C@@H](CO)N3CCCCN(C(=O)Cc4ccccn4)C[C@H]23)cc1	-1.44
COCC#Cc1ccc([C@H]2[C@H](CO)N3CCCCN(C(=O)Cc4ccccn4)C[C@@H]23)cc1	0.327
O=C(Cc1ccccn1)N1CCCCN2[C@H](CO)[C@@H](c3ccc(-c4ccccc4F)cc3)[C@H]2C1	-0.276
COc1ccc(-c2ccc([C@@H]3[C@H]4CN(C(=O)Cc5ccncc5)CCCCN4[C@H]3CO)cc2)cc1	0.327
C/C=C/c1ccc([C@@H]2[C@H](CO)N3CCCCN(C(=O)Cc4ccncc4)C[C@@H]23)cc1	2.16
O=C(Cc1cccnc1)N1CCCCN2[C@H](CO)[C@@H](c3ccc(C#CC4(O)CCCC4)cc3)[C@H]2C1	-0.214
C/C=C/c1ccc([C@@H]2[C@H]3CN(C(=O)Cc4ccncc4)CCCCN3[C@H]2CO)cc1	2.83
O=C(Cc1ccccn1)N1CCCCN2[C@H](C1)[C@@H](c1ccc(-c3ccccc3)cc1)[C@@H]2CO	-1.21
C/C=C/c1ccc([C@@H]2[C@@H](CO)N3CCCCN(C(=O)Cc4cccnc4)C[C@H]23)cc1	1.25
O=C(Cc1ccncc1)N1CCCCN2[C@H](C1)[C@@H](c1ccc(C#Cc3ccccc3F)cc1)[C@@H]2CO	-1.78
CC(C)CC#Cc1ccc([C@@H]2[C@H]3CN(C(=O)Cc4ccccn4)CCCCN3[C@H]2CO)cc1	6.29
Cc1ccccc1-c1ccc([C@@H]2[C@@H](CO)N3CCCCN(C(=O)Cc4ccccn4)C[C@@H]23)cc1	-9.54*
C/C=C/c1ccc(C2[C@H]3CNC[C@@H]2N3CC2CC2)cc1 (some centres undefined)	-0.716
N#Cc1cccc(-c2ccc([C@H]3[C@@H](CO)N4CCCCN(C(=O)Cc5ccncc5)C[C@@H]34)cc2)c1	1.19
CCCC#Cc1ccc([C@H]2[C@H](CO)N3CCCCN(C(=O)Cc4ccccn4)C[C@@H]23)cc1	0.646
OC[C@@H]1Nc2ccc(C#Cc3cccnc3)cc2[C@@H]2NCC[C@H]12	1.59
O=C(Cc1cccnc1)N1CCCCN2[C@H](C1)[C@H](c1ccc(/C=C/c3ccccc3)cc1)[C@@H]2CO	-5.55*
N#Cc1ccc(-c2ccc([C@H]3[C@@H](CO)N4CCCCN(C(=O)Cc5ccccc5)C[C@H]34)cc2)cc1	-1.83
O=C(Cc1ccccn1)N1CCCCN2[C@H](C1)[C@@H](c1ccc(C#Cc3ccccc3)cc1)[C@@H]2CO	-6.34*
O=C(Cc1ccccn1)N1CCCCN2[C@H](CO)[C@@H](c3ccc(Br)cc3)[C@@H]2C1	1.7
C/C=C/c1ccc([C@@H]2[C@H]3CN(C(=O)Cc4cccnc4)CCCCN3[C@H]2CO)cc1	0.339
